The values that follow come from PubChem BioAssay (NCI).

Values joined by “and” are separate entries in the source; they are usually repeats but may differ in a detail not shown here. Equal entries are not always repeated. Compounds without any hit were thinned out: in the full panel of roughly 83,000, 20% have a hit.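 The test compound was applied at a single concentration to cells in 96-well plates for 48 hours, and percent growth was recorded.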 Active and inactive are the calls of the source. How the source made its calls: active means growth percent below 10; inactive means the rest.

One experiment has as its system MDA-MB-435 melanoma. The experiment in a line: NCI-60 one-dose screen, 48 h (100 = growth as untreated, 0 = no growth, -100 = all killed). To be noted: 10 µM unless noted.
Take `S=c1nc(CS)[nH]c2ccccc12`: the growth is 101% (inactive).

For the compound `O=C(CC1(O)C(=O)Nc2ccc(Br)cc21)c1ccc(Cl)cc1` (stereo not drawn), the growth was 109% (inactive).

As to `Clc1ccc(/C=N\N2CCCCCC2)cc1`, the growth was 86.8% (inactive) and 96.3% (inactive).

As for `COc1ccc(Nc2ncnc3ccc(-c4cncc(NS(C)(=O)=O)c4)cc23)cc1Cl`, the growth is 49.1% (inactive).

Consider `O=C(c1cccc(Br)c1)N1CCN(c2ccnc3cc(Cl)ccc23)CC1`, for which the growth was 90.2% (inactive).

With `CCCn1nc(C(=O)N2CCCCC2)c2c1CCC(N1CCC(c3ccncc3)CC1)C2` (stereo not drawn), the growth is 102% (inactive).

For `O=C(Nc1cc(C(F)(F)F)cc(C(F)(F)F)c1)c1cc(Cl)ccc1O`, the growth was -21.2% (active) and -8.57% (active).

In the case of `Cc1cnc(C(=O)NNc2nc3sc4c(c3c(=O)[nH]2)C(C)CCC4)cn1` (stereo not drawn), the growth was 31.4% (inactive).

Turning to `CN1CCN(CCNC(=O)c2cccc(CN3c4cccc5c4C(=Cc4cccnc43)N(C)C5=O)c2)CC1`, the growth is 39.8% (inactive).

In the case of `CCNC(=O)Oc1ccc(/C(=C(/C)Cc2ccc(OC)cc2)c2ccc(OCCN(CC)CC)cc2)cc1`, the growth was 40.5% (inactive).

Take `COc1c(NC=O)c2c(c([N+](=O)[O-])c1OC)C(=O)OC2`: the growth was 115% (inactive) and 101% (inactive).

For `COc1cc(/C=C2\C(=O)N(CCCCn3c4ccccc4c(=O)c4ccccc43)c3ccccc32)cc(OC)c1O`, the growth is 6.24% (active).

For `Cc1c(O)c(O)cc2c3c(oc12)CC(c1ccc2c(c1)OCO2)CC3=O` (stereo not drawn), the growth was 105% (inactive).

For `CC(=NCc1ccccc1)c1ccc(O)cc1O`, the growth was 114% (inactive).

On to `COc1ccc(CCNC(=O)COc2cc3c(Nc4ccc(F)c(Cl)c4)ncnc3cc2OC)cc1OC`, for which the growth was 97.2% (inactive).

For `COc1cccc(NC(=O)c2sc3nc(C)c(C(O)c4ccccc4)cc3c2N)c1` (stereo not drawn), the growth is 5.31% (active).

Consider `Cc1cc2nc(C(Cl)Cl)nc(-c3ccc(Cl)cc3)n2n1`, for which the growth is -25.2% (active).

Take `Nc1ccc(S(=O)(=O)c2ccc(N)cc2)cc1`: the growth is 94.6% (inactive).

As to `CCCCCO/N=C\c1c2c(O)c3c(O)c(C)c4c(c3c1O)C(=O)C(C)(O/C=C\C(OC)C(C)C(OC(C)=O)C(C)C(O)C(C)C(O)C(C)/C=C\C=C(\C)C(=O)N2)O4` (stereo not drawn), the growth was 15.8% (inactive).

On to `COc1ccc(-c2nc(Cl)c3c(C)nn(-c4ccc(F)cc4)c3n2)cc1`, for which the growth was 112% (inactive).

With `COc1ccc(Oc2nc(Nc3ccc(N4CCOCC4)cc3)ncc2NC(=O)c2cccc(C(F)(F)F)c2)cc1`, the growth is 98.2% (inactive).

Consider `O=C1C=CC(=O)N1c1ccc2ccccc2c1`, for which the growth is 120% (inactive) and 95.4% (inactive).

Turning to `CN(C)C1CCN(C(=O)c2ccc(NC(=O)Nc3ccc(-c4nc(N5CCOCC5)c5cccn5n4)cc3)cc2)CC1`, the growth was 1.97% (active).

As to `O=C(Cc1ccc(F)cc1)c1ccccc1`, the growth is 106% (inactive).

For the compound `Cc1ccc(C(=O)c2ccc(CC(=O)N=Nc3c(O)[nH]c4ccc(OC(F)(F)F)cc34)n2C)cc1`, the growth was 97.9% (inactive).

Regarding `O=C(NNc1ccccc1)C1CCCN1` (stereo not drawn), the growth is 37.1% (inactive).

Take `O=C(/C=C/c1ccc(F)cc1)Nc1ncc(Cc2ccc(F)cc2)s1`: the growth is -48.2% (active).

Take `O=C1/C(=C/c2ccccc2[N+](=O)[O-])Cc2ccccc21`: the growth was 28.4% (inactive) and 36.3% (inactive).

Consider `CCCO/N=C/c1ccccn1`, for which the growth is 107% (inactive) and 105% (inactive).

In the case of `COc1cc2nc3cc([N+](=O)[O-])ccc3c(NCCNCC(C)(C)O)c2cc1OC`, the growth was -86.8% (active).

`Cc1ccc(-c2nc(SCC(=O)c3ccc(C#N)cc3)[nH]c(=O)c2C#N)cc1`: the growth is 106% (inactive).

`COc1ccc(/C=C/C(=O)c2cc3c(N)c(C(=O)Nc4ccccc4)sc3nc2C)cc1`: the growth is -23.9% (active).

On to `CC1(C)C(N)=Nc2cc(OCCCN3Cc4ccc(OCCc5cn(CC(=O)N6CCC(CCN7CCCC7)CC6)nn5)cc4C3)c(OCC3CC3)cc21`, for which the growth was 102% (inactive).

As for `CCCN1C(=O)/C(=c2\sc3n(c2=O)NC2C(N=3)N(CC)C(=O)N2CC)c2ccccc21` (stereo not drawn), the growth was -10.6% (active).

Turning to `c1cc(NCCCCN2CCOCC2)c2ccc3c(ccc4c(NCCN5CCOCC5)ccnc43)c2n1`, the growth is 98.5% (inactive).

Turning to `Clc1cccc(Nc2ncnc3ccc(-c4cncc(-n5cnnn5)c4)cc23)c1`, the growth is 89.8% (inactive).

For the compound `COc1ccc2c(c1)c(-c1nc(-c3c[nH]c4c(Cl)nccc34)cs1)cn2C`, the growth was 98.3% (inactive).

For `C=CCOc1ccc(/C=C2\SC(=S)N(CCc3ccc(O)cc3)C2=O)cc1`, the growth was 77.5% (inactive).

As for `CCOc1ccc(C(=O)Cc2ccccc2)cc1`, the growth is 106% (inactive) and 102% (inactive).

The next experiment concerns SW-620 colon. Described as above. Particulars: 10 µM unless noted.
In the case of `S=c1nc(CS)[nH]c2ccccc12`, the growth is 98.5% (inactive).

In the case of `O=C(CC1(O)C(=O)Nc2ccc(Br)cc21)c1ccc(Cl)cc1` (stereo not drawn), the growth is 99% (inactive).

Regarding `Clc1ccc(/C=N\N2CCCCCC2)cc1`, the growth is 101% (inactive) and 110% (inactive).

In the case of `COc1ccc(Nc2ncnc3ccc(-c4cncc(NS(C)(=O)=O)c4)cc23)cc1Cl`, the growth was 37.7% (inactive).

For `O=C(c1cccc(Br)c1)N1CCN(c2ccnc3cc(Cl)ccc23)CC1`, the growth was 101% (inactive).

On to `CCCn1nc(C(=O)N2CCCCC2)c2c1CCC(N1CCC(c3ccncc3)CC1)C2` (stereo not drawn), for which the growth was 104% (inactive).

As for `O=C(Nc1cc(C(F)(F)F)cc(C(F)(F)F)c1)c1cc(Cl)ccc1O`, the growth was 2% (active) and 5.7% (active).

On to `Cc1cnc(C(=O)NNc2nc3sc4c(c3c(=O)[nH]2)C(C)CCC4)cn1` (stereo not drawn), for which the growth is 35.3% (inactive).

For the compound `CN1CCN(CCNC(=O)c2cccc(CN3c4cccc5c4C(=Cc4cccnc43)N(C)C5=O)c2)CC1`, the growth was 52.7% (inactive).

As for `CCNC(=O)Oc1ccc(/C(=C(/C)Cc2ccc(OC)cc2)c2ccc(OCCN(CC)CC)cc2)cc1`, the growth is 45.2% (inactive).

As for `COc1c(NC=O)c2c(c([N+](=O)[O-])c1OC)C(=O)OC2`, the growth is 109% (inactive) and 103% (inactive).

As for `COc1cc(/C=C2\C(=O)N(CCCCn3c4ccccc4c(=O)c4ccccc43)c3ccccc32)cc(OC)c1O`, the growth was 47.4% (inactive).

On to `Cc1c(O)c(O)cc2c3c(oc12)CC(c1ccc2c(c1)OCO2)CC3=O` (stereo not drawn), for which the growth was 81.7% (inactive).

On to `CC(=NCc1ccccc1)c1ccc(O)cc1O`, for which the growth was 109% (inactive).

In the case of `COc1ccc(CCNC(=O)COc2cc3c(Nc4ccc(F)c(Cl)c4)ncnc3cc2OC)cc1OC`, the growth was 101% (inactive).

Turning to `COc1cccc(NC(=O)c2sc3nc(C)c(C(O)c4ccccc4)cc3c2N)c1` (stereo not drawn), the growth was 26.5% (inactive).

`Cc1cc2nc(C(Cl)Cl)nc(-c3ccc(Cl)cc3)n2n1`: the growth is -36.6% (active).

`Nc1ccc(S(=O)(=O)c2ccc(N)cc2)cc1`: the growth was 108% (inactive) and 92.5% (inactive).

Consider `CCCCCO/N=C\c1c2c(O)c3c(O)c(C)c4c(c3c1O)C(=O)C(C)(O/C=C\C(OC)C(C)C(OC(C)=O)C(C)C(O)C(C)C(O)C(C)/C=C\C=C(\C)C(=O)N2)O4` (stereo not drawn), for which the growth is 18.3% (inactive).

For `COc1ccc(-c2nc(Cl)c3c(C)nn(-c4ccc(F)cc4)c3n2)cc1`, the growth is 103% (inactive).

Take `COc1ccc(Oc2nc(Nc3ccc(N4CCOCC4)cc3)ncc2NC(=O)c2cccc(C(F)(F)F)c2)cc1`: the growth was 87.1% (inactive).

Regarding `O=C1C=CC(=O)N1c1ccc2ccccc2c1`, the growth is 19.4% (inactive) and -15.2% (active).

Take `CN(C)C1CCN(C(=O)c2ccc(NC(=O)Nc3ccc(-c4nc(N5CCOCC5)c5cccn5n4)cc3)cc2)CC1`: the growth was 9.03% (active).

Turning to `O=C(Cc1ccc(F)cc1)c1ccccc1`, the growth is 110% (inactive).

In the case of `Cc1ccc(C(=O)c2ccc(CC(=O)N=Nc3c(O)[nH]c4ccc(OC(F)(F)F)cc34)n2C)cc1`, the growth was 95.7% (inactive).

With `O=C(NNc1ccccc1)C1CCCN1` (stereo not drawn), the growth is 68.2% (inactive).

For `O=C(/C=C/c1ccc(F)cc1)Nc1ncc(Cc2ccc(F)cc2)s1`, the growth was 25.3% (inactive).

Consider `O=C1/C(=C/c2ccccc2[N+](=O)[O-])Cc2ccccc21`, for which the growth is -56.2% (active) and -45.4% (active).

Turning to `CCCO/N=C/c1ccccn1`, the growth is 102% (inactive) and 110% (inactive).

With `COc1cc2nc3cc([N+](=O)[O-])ccc3c(NCCNCC(C)(C)O)c2cc1OC`, the growth is -15.2% (active).

With `Cc1ccc(-c2nc(SCC(=O)c3ccc(C#N)cc3)[nH]c(=O)c2C#N)cc1`, the growth is 112% (inactive).

As for `COc1ccc(/C=C/C(=O)c2cc3c(N)c(C(=O)Nc4ccccc4)sc3nc2C)cc1`, the growth was 18% (inactive).

As for `CC1(C)C(N)=Nc2cc(OCCCN3Cc4ccc(OCCc5cn(CC(=O)N6CCC(CCN7CCCC7)CC6)nn5)cc4C3)c(OCC3CC3)cc21`, the growth is 109% (inactive).

In the case of `CCCN1C(=O)/C(=c2\sc3n(c2=O)NC2C(N=3)N(CC)C(=O)N2CC)c2ccccc21` (stereo not drawn), the growth is 31.5% (inactive).

With `c1cc(NCCCCN2CCOCC2)c2ccc3c(ccc4c(NCCN5CCOCC5)ccnc43)c2n1`, the growth was -16.5% (active).

Consider `Clc1cccc(Nc2ncnc3ccc(-c4cncc(-n5cnnn5)c4)cc23)c1`, for which the growth was 96.8% (inactive).

For the compound `COc1ccc2c(c1)c(-c1nc(-c3c[nH]c4c(Cl)nccc34)cs1)cn2C`, the growth was 103% (inactive).

For `C=CCOc1ccc(/C=C2\SC(=S)N(CCc3ccc(O)cc3)C2=O)cc1`, the growth is 88.9% (inactive).

Turning to `CCOc1ccc(C(=O)Cc2ccccc2)cc1`, the growth is 108% (inactive) and 110% (inactive).
